In the library only some 5.7% were active in any assay of this set; here they are far more common.
S2 tox – reduces viability in counter-screen for ATXN expression inhibitors; S2 cells (HEK-293 line with an ATXN2-luciferase reporter) viability, CellTiter-Fluor protease fluorescence, 24 h; Potency, µM (top dose mostly 56.7 µM), usual class: cytotoxic; hit rate 0.49% among 400,000; AID 651635; note: nearly all actives have a fitted effect of over 40% in size
IL1B secr inh – blocks inflammasome-driven IL-1 beta release. THP-1 LPS/ATP IL-1B secretion, AlphaLISA, 16 h; active compounds read low. hit rate 4.7% among 360,000. activity change, % at 57.5 µM; in the data active = activity change below about -50%; inconclusive = mostly about -30% to -49%
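Secreted IL-1B measured by AlphaLISA bead assay after 16 h compound exposure of THP-1 cells; compounds (final up to 57.5 uM) added 1 h before LPS (250 ng/mL) and ATP (1.25 mM) stimulation; lower signal means less secretion.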
TGFb SMAD3 inh – blocks TGF-b signaling; Potency, µM (titrated, usually from 46.1 µM), actives largely listed as inhibitors; hit rate 1.2% among 410,000; HepG2 CAGA-GFP TGF-b/SMAD3 reporter, GFP fluorescence, 18 h; TGF-beta stimulated, 500 pg/mL final; AID 588855; note: nearly all actives have a fitted effect of over 65% in size
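Smad-responsive CAGA-GFP expression was quantified in HEPG2 cells exposed to compounds and 500 pg/mL final TGF-beta for 18 h at 37 degrees C; unstimulated wells defined full inhibition.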
ATXN2 expr inh – reduces ATXN2 reporter expression in HEK-293 cells | Potency, µM (highest dose often 57 µM), actives largely listed as inhibitors | hit rate 0.72% among 360,000 | HEK-293 ATXN2-luciferase reporter, luminescence, 24 h | AID 1745845; note: nearly all actives have a fitted effect of over 55% in size
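qHTS (up to 57 uM final) was run with 24 h compound exposure of reporter cells at 37 °C. Each well was multiplexed: SteadyGlo luminescence measured ATXN2-luciferase expression after a fluorogenic Gly-Phe-AFC viability readout (25 uM final).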
HepG2 tox-1 – counter-screen for TGF-b inhibitors: cytotoxicity in HepG2 cells. HepG2 CAGA-GFP viability, ATP luminescence, 18 h. Potency, µM (highest dose often 46.1 µM), hits mostly cytotoxic. hit rate 0.76% among 410,000. AID 588856
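HepG2 CAGA-GFP cells (1000/well, DMEM with 1% FBS) received compound, then TGF-beta at 500 pg/mL final, and were incubated 18 hours at 37 degrees C. Viability was read by CellTiter-Glo luminescence. Media-only wells were set as complete cell-killing and DMSO as no toxicity.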
TGFb confirm – TGF-b pathway inhibition, cherry-pick retest | hit rate 63% among 1,600 | shares compounds with TGFb SMAD3 inh | Potency, µM (doses to about 46.1 µM), actives largely listed as inhibitors | HepG2 CAGA-GFP TGF-b reporter, GFP fluorescence, 18 h; cells stimulated with TGF-beta, 500 pg/mL; note: nearly all actives have a fitted effect of over 65% in size
HepG2 tox-2 – counter-screen for TGF-b inhibitors: cytotoxicity in HepG2 cells. shares compounds with TGFb SMAD3 inh. HepG2 CAGA-GFP viability, ATP luminescence, 18 h; cells stimulated with TGF-beta, 500 pg/mL. Potency, µM (series often up to 46.1 µM), actives largely listed as inhibitors. hit rate 27% among 1,600; note: nearly all actives have a fitted effect of over 70% in size
TGFb CCL64 inh – blocks TGF-b signaling in CCL64 reporter cells; CCL64 CAGA-GFP reporter, TGF-b stimulated, GFP fluorescence, 18 h; Potency, µM (series often up to 46.1 µM), most hits filed as inhibitors; shares compounds with TGFb SMAD3 inh; AID 720536; hit rate 41% among 1,600; note: nearly all actives have a fitted effect of over 65% in size
COP TGFb inh – blocks TGF-b signaling in HepG2 COP reporter | shares compounds with TGFb SMAD3 inh | HepG2 COP-GFP TGF-b reporter, GFP fluorescence, 18 h; cells stimulated by added recombinant TGF-beta | Potency, µM (series often up to 46.1 µM), actives largely listed as inhibitors | hit rate 3% among 1,600 | AID 720537; note: nearly all actives have a fitted effect of over 70% in size
Of the large screens only hits and unclear results are named; the others gave an inactive call (follow-up assays come after a bar, where shown); ! = not active in a repeat. Unless noted, calls come from the whole dose curve; as a rule, active = well fitted curve in the direction sought with a large enough effect; inconclusive = small, poorly fitted or top-dose-only effect, or another doubt; inactive = no such curve, though single readings can be large; an effect the other way counts as inactive or inconclusive.

CCOc1ccc(C2=Nn3c(nnc3-c3ccccc3OC)SC2)cc1	TGFb SMAD3 inh 10µM | TGFb confirm 0.23µM | HepG2 tox-2 inactive | TGFb CCL64 inh 0.46µM | COP TGFb inh inactive
Cc1ccc(NC(=O)c2nc(S(=O)(=O)Cc3ccccc3C)ncc2Cl)cc1C	S2 tox inconclusive, IL1B secr inh -100, TGFb SMAD3 inh 7.1µM, ATXN2 expr inh inconclusive, HepG2 tox-1 16µM | TGFb confirm 3.3µM | HepG2 tox-2 10µM | TGFb CCL64 inh 3.7µM | COP TGFb inh inconclusive
O=C1N[C@@H](c2ccccc2)COC(=O)[C@@H](Cc2ccc(F)cc2)C/C=C\C[C@@H]1CC(=O)N(CCO)Cc1ccccc1	S2 tox inconclusive, TGFb SMAD3 inh 13µM | TGFb confirm 16µM | HepG2 tox-2 inconclusive | TGFb CCL64 inh inconclusive | COP TGFb inh inactive
CN1c2ccc(Cl)cc2-c2nc(SCC(=O)NCc3ccccc3)ncc2S1(=O)=O	none (no result: IL1B secr inh)
COc1cc(NC(=O)c2nn(C)c3c2COc2ccccc2-3)cc(OC)c1OC	none (no result: S2 tox, IL1B secr inh, ATXN2 expr inh)
COc1ccc(C(NC(C)=O)c2cc(Cl)c3cccnc3c2O)cc1 (centres undefined)	TGFb SMAD3 inh 7.1µM, ATXN2 expr inh 4.5µM | TGFb confirm inconclusive | HepG2 tox-2 inconclusive | TGFb CCL64 inh 13µM | COP TGFb inh inactive
CCCCN(Cc1cc2ccccc2[nH]c1=O)C(=O)c1cccc(Cl)c1	S2 tox inconclusive (no result: IL1B secr inh)
CCc1nc2cc(C(=O)N[C@H]3CCCCNC3=O)cc(NC(=O)c3ccccc3OC)c2n1C	none (no result: IL1B secr inh, TGFb SMAD3 inh, ATXN2 expr inh, HepG2 tox-1)
Cc1ccc(NC(=O)CC(=O)Nc2ccc(C)cc2C)c(C)c1	TGFb SMAD3 inh inconclusive (no result: ATXN2 expr inh)
O=C(O)c1ccccc1NC(c1ccccc1)c1ccc2cccnc2c1O (centres undefined)	S2 tox inconclusive, TGFb SMAD3 inh 8.9µM, ATXN2 expr inh inconclusive | TGFb confirm 6.5µM | HepG2 tox-2 inconclusive | TGFb CCL64 inh 15µM | COP TGFb inh inactive
Fc1ccc(C(c2ccc(F)cc2)N2CCN(CC=Cc3ccccc3)CC2)cc1	none (no result: S2 tox, IL1B secr inh, TGFb SMAD3 inh, HepG2 tox-1)
COc1ccc(C(NC(=O)C(C)C)c2ccc3cccnc3c2O)cc1 (centres undefined)	TGFb SMAD3 inh 4.5µM, ATXN2 expr inh 3.2µM | TGFb confirm inactive | HepG2 tox-2 inconclusive | TGFb CCL64 inh 7.3µM | COP TGFb inh inactive
CCN(CC)S(=O)(=O)c1ccc2oc(SCC(=O)Nc3cc(C)on3)nc2c1	TGFb SMAD3 inh 10µM, ATXN2 expr inh inconclusive | TGFb confirm inconclusive | HepG2 tox-2 inconclusive | TGFb CCL64 inh inactive | COP TGFb inh inactive
CCOc1ccc(-n2c(=O)c3c(C)c(C)sc3n(CC(=O)c3ccccc3)c2=O)cc1	none (no result: IL1B secr inh)
Cc1cccc(NS(=O)(=O)c2ccc(-c3cnc(C4CC4)o3)cc2)c1C	S2 tox inconclusive, TGFb SMAD3 inh 14µM (no result: ATXN2 expr inh) | TGFb confirm 1.8µM | HepG2 tox-2 inconclusive | TGFb CCL64 inh 4.1µM | COP TGFb inh inactive
CCOC(=O)c1ccc(NC(=O)c2nc(S(=O)(=O)Cc3ccccc3)ncc2Cl)cc1	S2 tox 20µM, IL1B secr inh -105, TGFb SMAD3 inh 3.5µM, ATXN2 expr inh inconclusive, HepG2 tox-1 6.3µM! | TGFb confirm 4.6µM | HepG2 tox-2 6.5µM | TGFb CCL64 inh 2.3µM | COP TGFb inh 13µM
CC(=O)c1ccc2c(c1)N(Cc1ccc3ccccc3c1)C(=O)C(C)S2 (centres undefined)	TGFb SMAD3 inh 7.9µM | TGFb confirm 21µM | HepG2 tox-2 inactive | TGFb CCL64 inh inactive | COP TGFb inh inactive
COc1ccc(CC(=S)NCCc2ccccc2)cc1	none
COc1cc(CNCc2cccc3ccccc23)cc(OC)c1	TGFb SMAD3 inh inconclusive (no result: ATXN2 expr inh)
CCc1cccc(NC(=O)CCc2c(C)nc3c(c2C)c(=O)n(C)c(=O)n3C)c1	none (no result: IL1B secr inh)
Cc1nnc(SCC(=O)Nc2cc(C(F)(F)F)ccc2N2CCOCC2)o1	S2 tox inconclusive
CCN1CCN(Cc2ccc(NC(=O)c3cc(NC(=O)c4cncc(-c5ccc(C#N)cc5)c4)cc(OC)c3)cc2C(F)(F)F)CC1	S2 tox 16µM, IL1B secr inh -59, TGFb SMAD3 inh 5.6µM, ATXN2 expr inh 25µM!, HepG2 tox-1 2µM! | TGFb confirm inconclusive | HepG2 tox-2 16µM | TGFb CCL64 inh 26µM | COP TGFb inh inconclusive
O=C1N[C@@H](Cc2ccccc2)COC(=O)[C@@H](Cc2ccc(F)cc2)CC/C=C/C[C@@H]1CC(=O)N(CCO)Cc1ccccc1	S2 tox inconclusive, TGFb SMAD3 inh 22µM, ATXN2 expr inh inconclusive | TGFb confirm 16µM | HepG2 tox-2 inactive | TGFb CCL64 inh 23µM | COP TGFb inh inactive
O/C(=C\c1nc2ccccc2[nH]1)c1cccs1	IL1B secr inh inconclusive
O=S(=O)(NC1CCCC1)c1ccc(S(=O)(=O)N2CCc3ccccc32)cc1	S2 tox inconclusive, TGFb SMAD3 inh inconclusive, ATXN2 expr inh inconclusive | TGFb confirm 9.2µM | HepG2 tox-2 inactive | TGFb CCL64 inh inactive | COP TGFb inh inactive
CCOc1ccccc1NC(=O)c1nc(S(=O)(=O)Cc2ccccc2)ncc1Cl	S2 tox 8.9µM, IL1B secr inh -97, TGFb SMAD3 inh 5µM, HepG2 tox-1 6.3µM (no result: ATXN2 expr inh) | TGFb confirm 2.9µM | HepG2 tox-2 5.8µM | TGFb CCL64 inh 4.6µM | COP TGFb inh 7.3µM
CC(=O)c1cccc(N(C(=O)Cn2nnc3ccccc32)C(C(=O)NCc2ccccc2)c2ccc(F)cc2)c1 (centres undefined)	TGFb SMAD3 inh inconclusive (no result: S2 tox, IL1B secr inh, ATXN2 expr inh)
CN(c1ccccc1)S(=O)(=O)c1ccc(NC(=O)c2nc(S(C)(=O)=O)ncc2Cl)cc1	S2 tox 16µM, IL1B secr inh -96, TGFb SMAD3 inh 5.6µM, ATXN2 expr inh 14µM, HepG2 tox-1 5.6µM | TGFb confirm 2.9µM | HepG2 tox-2 4.1µM | TGFb CCL64 inh 1.8µM | COP TGFb inh 6.5µM
O=[N+]([O-])c1ccc(N2CCN(Cc3ccccc3)CC2)c2c1no[n+]2[O-]	S2 tox 3.5µM, IL1B secr inh -87, TGFb SMAD3 inh 3.2µM, HepG2 tox-1 3.5µM (no result: ATXN2 expr inh) | TGFb confirm inconclusive | HepG2 tox-2 4.1µM | TGFb CCL64 inh 5.2µM | COP TGFb inh inconclusive
COc1ccc2cnnc(SCC(=O)Nc3ccc(C(=O)O)cc3)c2c1OC	none

Screening results: PubChem BioAssay, National Center for Advancing Translational Sciences (NCATS)
